Assay outcomes deposited in PubChem BioAssay by National Center for Advancing Translational Sciences (NCATS).
TRHR PAM = allosteric enhancers of human TRH receptor. 0.66% of 360,000 active. enhancement, % at 2 µM. TRHR cells, fluo-8 calcium fluorescence, EC20 TRH enhancement. AID 493056; in the data active = enhancement above about 30%
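Enhancer read-out: after compound pinning and an initial kinetic agonist-mode read, an EC20 of TRH (10 nM final) was injected and fluo-8 calcium signal (Ex 480/Em 530) followed at 1 s/cycle for 100 cycles in TRHR-expressing cells.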
TRHR agonist = TRH receptor (human) agonism; TRHR cells, calcium flux fluo-8, FDSS agonist mode; activation, % at 2 µM; 0.18% of 360,000 active
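Fluo-8-loaded TRHR cells; 10 s baseline, compound added, kinetic Ca2+ fluorescence read 1/s, agonist mode.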
D1 ag = agonists of human D1 dopamine receptor | P21728 | HEK293 T-REx D1 cells, calcium flux, agonist mode | activation, % at 2 µM | 1% of 360,000 active
Target sequence (P21728 whole entry, looked up): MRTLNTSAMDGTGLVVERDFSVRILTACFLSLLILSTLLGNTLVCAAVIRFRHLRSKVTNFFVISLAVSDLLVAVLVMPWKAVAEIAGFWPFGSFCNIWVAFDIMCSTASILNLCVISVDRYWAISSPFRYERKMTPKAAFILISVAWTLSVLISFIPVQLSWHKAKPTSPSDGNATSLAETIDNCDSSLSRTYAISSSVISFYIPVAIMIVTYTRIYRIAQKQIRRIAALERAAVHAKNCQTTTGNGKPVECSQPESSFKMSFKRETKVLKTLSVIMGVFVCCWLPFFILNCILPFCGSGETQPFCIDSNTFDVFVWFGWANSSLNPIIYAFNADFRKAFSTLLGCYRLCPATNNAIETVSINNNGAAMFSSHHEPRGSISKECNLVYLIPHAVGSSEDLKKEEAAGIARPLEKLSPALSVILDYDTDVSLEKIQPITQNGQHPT
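Tetracycline-induced HEK293 TREx D1 cells, force-coupled to calcium signalling, were dye-loaded with a no-wash calcium kit. Compound was pin-added after a 10 s baseline. Fluorescence was read kinetically at 1 cycle/s for 180 s, with calcium rises flagged as agonism.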
GRP78 ERSR act = ER stress response induction in glioma; U87-MG GRP78 promoter luciferase reporter, 16 h; Potency, µM, usual class: activators; 0.02% of 420,000 active; AID 602332; active = well fitted activation curve with a large enough effect; note: series mostly up to about 76 µM; nearly all actives have a fitted effect of over 35% in size
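Stably transfected U87-MG glioma cells carrying a GRP78-based luciferase sensor; 16 h compound incubation. Luminescence end-point read 10 min after Bright-Glo addition at room temperature.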
D1 potentiator = potentiators of human D1 dopamine receptor | P21728 | HEK293 TREx D1 cells, calcium flux, dopamine EC20 potentiation | 0.036% of 360,000 active | potentiation, % at 10 µM; in the data active = potentiation above about 30%
D1 antagonist = blocks dopamine activation of the human D1 receptor | 3.2% of 360,000 active | HEK293 TREx D1 cells, calcium flux, dopamine EC80; active compounds read low | activity change, negative = inhibition, % at 10 µM | AID 504652; in the data active = activity change below about -30%
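Cells carrying a force-coupled, tetracycline-inducible human D1 receptor report calcium flux. Each well gets a 10 s baseline, compound with 180 s monitoring, then an EC80 dopamine stimulus with a second 180 s kinetic read.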
Each line names hits and unclear results; the compound was inactive in the other large screens. The list is not random: actives were taken first. Their share in the collection is about 4%. Cut-off read from the data, not from the text of the source, unless noted: active = activation above about 30%; inactive = the rest.

CC(C)CN1C(=O)C(=O)N(CC(=O)NC2CCCc3ccccc32)C1=O (configuration not stated)	none
CN(C)c1ccc(/C=C2\SC(=O)N(CCc3nnc(N)s3)C2=O)cc1	D1 ag 62
CC(C)(C)C(=O)/C=c1\[nH]c(=O)/c(=C\c2ccc(C#N)cc2)s1	D1 antagonist -47
Cc1[nH]c2ccc(C(=O)N3CCN(c4cccc(Cl)c4)CC3)cc2c1C	none
Cc1cc(SC(C)C(=O)Nc2c(C)n(C)n(-c3ccccc3)c2=O)nc2ccccc12 (configuration not stated)	D1 antagonist -32.3
O=C(NCc1ccccc1F)C1CC(=O)N(c2ccc3c(c2)OCCO3)C1 (configuration not stated)	none
O=C(CSc1cc([N+](=O)[O-])cc(S(=O)(=O)Cc2ccccc2)c1)NC1CC1	D1 antagonist -40
COc1ccc2oc(C(=O)OCC(=O)N3C(C)CCCC3C)c(C)c2c1 (configuration not stated)	TRHR PAM 32.9
COc1cccc(-c2nc(CS(=O)(=O)CC(=O)Nc3ccc(F)cc3F)c(C)o2)c1	TRHR PAM 30.5
CN(C)NC1CC(=O)N(c2ccccc2)C1=O (configuration not stated)	none
CN(C)c1ccc(/C=C(\C#N)C(=O)NCc2ccco2)cc1	D1 ag 35.1 (no result: GRP78 ERSR act)
CCCS(=O)(=O)N1CCN=C1SCc1cccc(C)c1	D1 antagonist -30
Cc1ccccc1C1C(C#N)=C2N=C(N)c3c(sc4c3CCCCC4)N2C2=C1C(=O)CCC2 (configuration not stated)	D1 antagonist -41.9
CN1CCN(C(=O)c2ccccc2-c2nc(-c3ccc(Cl)cc3)no2)CC1	none
Cc1ncc([N+](=O)[O-])n1CC(=O)Nc1ccc(F)c(Cl)c1	none
COc1cccc(NC(=O)CSc2nc(C)c(Cc3ccccc3)c(=O)[nH]2)c1	D1 antagonist -73 (no result: GRP78 ERSR act)
COc1ccc(OC)c(NC(=O)CSc2ccc(-c3sc(C)nc3C)nn2)c1	none
Cn1c(=O)n(C)c2cc(/C=C(/C#N)C(=O)NCc3ccco3)ccc21	none
COc1cccc(NC(=O)COC(=O)C2CC(=O)N(c3ccc(C)cc3)C2)c1 (configuration not stated)	none
CCCCN(C)CCCNC(=O)c1cn(CC)c2ccc(S(=O)(=O)N3CCOCC3)cc2c1=O	D1 antagonist -32
O=C(Nc1nc2ccc(F)cc2s1)C1CC(=O)N(c2ccc3c(c2)OCCO3)C1 (configuration not stated)	none
N=c1ncn(CC(O)CN2CCOCC2)c2nc(N3CCOCC3)[nH]c12 (configuration not stated)	D1 antagonist -58.3
COc1ccc(C2=NNC(c3cccs3)=Nc3ccc(OC)cc32)cc1	D1 antagonist -39
Cc1oc(-c2ccccc2Cl)nc1CN1CCCCC1c1cccnc1 (configuration not stated)	D1 antagonist -31.8
CC(=O)Nc1ccc(NC(=O)c2cc([N+](=O)[O-])cc([N+](=O)[O-])c2)cc1	TRHR PAM 38
Cc1ccc2c(c1)-c1c(ssc1=S)C(C)(C)N2C(=O)CSc1nncn1C	none
CCOCCCNC(=O)C1CCCN(Cc2nc(-c3ccc(CC)cc3)oc2C)C1 (configuration not stated)	TRHR PAM 32.0
O=C(Nc1ccc(Br)cc1)c1cc([N+](=O)[O-])cc([N+](=O)[O-])c1	D1 antagonist -37
CCC/C(=N\NC(=O)c1csc(C)c1C)c1cccs1	TRHR PAM 35
COc1cccc(-n2c(SCC(=O)NCC3CCCO3)nc3c(c2=O)SCC3)c1 (configuration not stated)	none
CC(C)Cn1c(N)c(C(=O)CSc2nc3ncc(Cl)cc3[nH]2)c(=O)n(C)c1=O	none
Cc1ccc(S(=O)(=O)Nc2c(C)n(C)n(-c3ccccc3)c2=O)cc1	none
COc1ccc(NC(=O)COC(=O)Cc2ccc(-c3ccccc3)cc2)c(OC)c1	none
Cn1c(-c2cccc(Br)c2)cnc1NCc1cccnc1	none
Cc1nc2c(-c3ccccc3)c[nH]n2c(=O)c1Cc1ccccc1	D1 ag 36.5 (no result: D1 potentiator)
NCCN	none (no result: TRHR PAM, TRHR agonist, D1 ag, D1 potentiator, D1 antagonist)
COc1ccc(N(CC(=O)N/N=C/c2ccc(-c3ccc([N+](=O)[O-])cc3)o2)S(=O)(=O)c2ccc(C)cc2)cc1Cl	none
